Results taken from PubChem BioAssay (Tox21).
Records with an inconclusive call do not appear. Activity calls are given as the source filed them. Unless noted, calls follow the shape of the full dose curve.

Assays:
[1] = Nuclear factor erythroid 2-related factor 2/antioxidant responsive element (Nrf2/ARE) small molecule agonists: qHTS cell viability counter screen in human keratinocytes (AID 1919968; active = well fitted curve in the direction sought with a large enough effect in the repeat runs; an effect the other way counts as inactive or inconclusive; also: nearly all actives have a fitted effect of over 55% in size; also: potency is read from the fitted curve at half-maximal effect)
Procedure, shortened: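 Viability counter-screen: KeratinoSens reporter cells, DMSO-delivered compounds, 23 h at 37 C, CellTiter-Fluor fluorescence.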

[2] = molecular target: Gonadotropin-releasing hormone receptor (Homo sapiens) (UniProt P30968); assay: Human gonadotropin-releasing hormone receptor (GnRHR) small molecule agonists, calcium flux assay in GnRHR-HEK293 cells (AID 1920063); also: nearly all actives have a fitted effect of over 35% in size
Sequence of Gonadotropin-releasing hormone receptor (Homo sapiens) (P30968 whole entry, looked up): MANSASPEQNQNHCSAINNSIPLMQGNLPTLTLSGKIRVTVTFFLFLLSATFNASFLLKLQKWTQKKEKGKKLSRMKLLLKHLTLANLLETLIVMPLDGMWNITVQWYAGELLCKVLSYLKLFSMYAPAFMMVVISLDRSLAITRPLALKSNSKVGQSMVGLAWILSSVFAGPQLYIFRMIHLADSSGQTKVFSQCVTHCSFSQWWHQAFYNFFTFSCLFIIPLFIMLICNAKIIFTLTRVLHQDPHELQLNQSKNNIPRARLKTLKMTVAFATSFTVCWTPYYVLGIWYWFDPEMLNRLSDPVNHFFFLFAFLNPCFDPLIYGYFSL
Procedure, shortened: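 Tox21-format agonist screen using human GnRHR-expressing HEK293 cells and a fluorescent calcium dye; kinetic 3-min fluorescence reading after compound addition, 15-point concentration series run in triplicate.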

[3] = molecular target: KiSS-1 receptor (Homo sapiens) (UniProt Q969F8); assay: Human kisspeptin (KISS1R) small molecule agonists, calcium flux assay in KISS1R-HEK293 cells (AID 1920064; active = well fitted curve in the direction sought with a large enough effect in the repeat runs; an effect the other way counts as inactive or inconclusive)
Sequence of KiSS-1 receptor (Homo sapiens) (Q969F8 whole entry, looked up): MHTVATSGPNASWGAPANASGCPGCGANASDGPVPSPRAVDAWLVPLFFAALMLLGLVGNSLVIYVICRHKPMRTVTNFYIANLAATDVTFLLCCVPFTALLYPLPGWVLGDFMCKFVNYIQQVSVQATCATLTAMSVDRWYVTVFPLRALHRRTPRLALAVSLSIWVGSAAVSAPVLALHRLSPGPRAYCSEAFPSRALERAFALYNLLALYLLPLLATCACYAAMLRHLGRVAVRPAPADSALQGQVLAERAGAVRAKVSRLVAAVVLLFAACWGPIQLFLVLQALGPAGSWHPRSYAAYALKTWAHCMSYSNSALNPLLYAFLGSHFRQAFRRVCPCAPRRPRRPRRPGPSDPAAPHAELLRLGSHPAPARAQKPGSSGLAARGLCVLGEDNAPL
Procedure, shortened: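 Intracellular calcium mobilization in KISS1R-HEK293 cells was recorded by fluorescence (Ex/Em 480/540) for 3 min following compound addition to cells pre-loaded 1 h with calcium dye.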

[4] = G protein-coupled receptor (GPCR) small molecule agonists, calcium flux assay: HEK293 wild type cell line counter screen (AID 1920065)
Procedure, shortened: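 In this agonist-mode screen, ATP is the positive control and DMSO the vehicle. Cells grow 18 h before a 1 h dye incubation at 37 C; signal is taken at Ex/Em 480/540 over 3 min.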

[5] = p53 small molecule agonists, cell-based qHTS assay with human liver microsomes (AID 1963577)
Procedure, shortened: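 Compounds act here after metabolic activation: human liver microsomes and NADPH, both at 0.5 mg/mL final, were co-added to p53RE-bla cells. Incubation ran 16 h at 37 C, followed by LiveBLAzer detection.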

[6] = p53 small molecule agonists, cell-based qHTS assay with rat liver microsomes (AID 1963578)
Procedure, shortened: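 Read-out is beta-lactamase reporter fluorescence (LiveBLAzer, 2 h, room temperature, dark) in p53RE-bla cells treated 16 h at 37 C with compound, rat liver microsomes and NADPH, both 0.5 mg/mL final.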

[7] = p53 small molecule agonists, cell-based qHTS assay with human liver microsomes: qHTS cell viability counter screen (AID 1963579); also: nearly all actives have a fitted effect of over 45% in size
Procedure, shortened: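 Cells carrying the p53 response-element beta-lactamase reporter are treated for 16 h at 37 C with test compounds in the presence of human liver microsomes and NADPH (both 0.5 mg/mL final); ATP-based CellTiter-Glo luminescence then reports viability.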

[8] = p53 small molecule agonists, cell-based qHTS assay with rat liver microsomes: qHTS cell viability counter screen (AID 1963580); also: nearly all actives have a fitted effect of over 45% in size
Procedure, shortened: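 In HCT-116 cells carrying a p53 response element-bla reporter, compounds were metabolically activated in situ by rat liver microsomes with NADPH over 16 h. Cell ATP content then served as the cytotoxicity measure.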

[9] = p53 small molecule agonists, cell-based qHTS assay (AID 1963582; active = well fitted activation curve with a large enough effect in the signal ratio in the repeat runs, not every such curve was filed as active; the % refers to the signal ratio; also: potency is read from the fitted curve at half-maximal effect)
Procedure, shortened: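 Agonist activity was scored from beta-lactamase FRET fluorescence in p53RE-bla cells treated 16 h at 37 C with compounds in DMSO, substrate incubation being 2 h at room temperature.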

[10] = molecular target: 5-hydroxytryptamine receptor 2A (Homo sapiens) (UniProt P28223); assay: 5-hydroxytryptamine receptor 2A (HTR2A) small molecule antagonists, cell-based qHTS assay (AID 1963586); also: nearly all actives have a fitted effect of over 45% in size
Sequence of 5-hydroxytryptamine receptor 2A (Homo sapiens) (P28223 whole entry, looked up): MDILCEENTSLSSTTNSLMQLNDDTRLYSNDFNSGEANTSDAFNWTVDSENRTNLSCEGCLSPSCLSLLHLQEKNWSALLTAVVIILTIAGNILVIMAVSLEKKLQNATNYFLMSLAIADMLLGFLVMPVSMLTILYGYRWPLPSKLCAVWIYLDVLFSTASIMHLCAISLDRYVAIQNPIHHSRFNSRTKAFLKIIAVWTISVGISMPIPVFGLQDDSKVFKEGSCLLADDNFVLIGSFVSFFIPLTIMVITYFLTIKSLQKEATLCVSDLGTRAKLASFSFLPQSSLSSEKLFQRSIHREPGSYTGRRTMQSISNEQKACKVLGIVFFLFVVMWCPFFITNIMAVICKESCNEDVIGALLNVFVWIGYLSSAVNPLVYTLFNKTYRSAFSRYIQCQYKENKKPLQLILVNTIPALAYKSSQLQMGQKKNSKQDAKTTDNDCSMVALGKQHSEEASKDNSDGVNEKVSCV
Procedure, shortened: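 Antagonist-mode intracellular calcium assay: DOI (4 nM) added after 5 min compound pre-incubation at room temperature to dye-loaded HTR2A-CHO cells. Fluorescence followed for 3 min, sampled every second.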

[11] = molecular target: 5-hydroxytryptamine receptor 2A (Homo sapiens) (UniProt P28223); assay: 5-hydroxytryptamine receptor 2A (HTR2A) small molecule agonists, cell-based qHTS assay (AID 1963587); also: nearly all actives have a fitted effect of over 30% in size
Procedure, shortened: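 HTR2A-CHO cells, plated 18 h at 37 C/5% CO2, dye-loaded 1 h at 37 C; compounds in DMSO added by pin tool (agonist mode). Intracellular calcium flux read as kinetic fluorescence on FDSS over 2 min at 1 s intervals.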

[12] = molecular target: Muscarinic acetylcholine receptor M1 (Homo sapiens) (UniProt P11229); assay: Cholinergic receptor muscarinic 1 (CHRM1) small molecule antagonists, cell-based qHTS assay (AID 1963588); also: nearly all actives have a fitted effect of over 40% in size
Sequence of Muscarinic acetylcholine receptor M1 (Homo sapiens) (P11229 whole entry, looked up): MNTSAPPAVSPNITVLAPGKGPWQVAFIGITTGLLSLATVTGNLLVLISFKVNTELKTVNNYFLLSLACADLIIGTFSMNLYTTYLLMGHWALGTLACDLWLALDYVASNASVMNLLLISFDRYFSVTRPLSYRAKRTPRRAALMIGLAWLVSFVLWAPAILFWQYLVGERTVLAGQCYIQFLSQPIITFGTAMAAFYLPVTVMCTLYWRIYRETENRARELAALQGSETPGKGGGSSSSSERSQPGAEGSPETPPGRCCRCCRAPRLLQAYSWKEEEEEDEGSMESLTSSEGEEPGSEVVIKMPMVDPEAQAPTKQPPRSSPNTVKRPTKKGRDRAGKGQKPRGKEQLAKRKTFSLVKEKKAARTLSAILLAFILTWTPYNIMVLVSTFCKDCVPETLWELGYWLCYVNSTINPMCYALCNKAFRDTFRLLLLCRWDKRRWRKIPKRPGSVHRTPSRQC
Procedure, shortened: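 CHRM1-CHO calcium-flux assay, antagonist mode. Cells were seeded 18 h, dye-loaded 1 h at 37 C and given compound for 5 min at RT, then acetylcholine was added at 50nM. FDSS fluorescence was read 3 min; 15 concentrations, three runs.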

[13] = molecular target: Muscarinic acetylcholine receptor M1 (Homo sapiens) (UniProt P11229); assay: Cholinergic receptor muscarinic 1 (CHRM1) small molecule agonists, cell-based qHTS assay (AID 1963589); also: nearly all actives have a fitted effect of over 35% in size
Procedure, shortened: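 Stable CHRM1-CHO cells (human receptor) were incubated 18 h, dye-loaded for 1 h at 37 C and exposed to test compounds for agonist activity, with calcium-dependent fluorescence followed kinetically.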

[14] = molecular target: Beta-2 adrenergic receptor (Homo sapiens) (UniProt P07550); assay: Adrenergic beta2 receptor (ADRB2) small molecule antagonists, cell-based qHTS assay (AID 1963592); also: series mostly up to about 92 µM; nearly all actives have a fitted effect of over 50% in size
Sequence of Beta-2 adrenergic receptor (Homo sapiens) (P07550 whole entry, looked up): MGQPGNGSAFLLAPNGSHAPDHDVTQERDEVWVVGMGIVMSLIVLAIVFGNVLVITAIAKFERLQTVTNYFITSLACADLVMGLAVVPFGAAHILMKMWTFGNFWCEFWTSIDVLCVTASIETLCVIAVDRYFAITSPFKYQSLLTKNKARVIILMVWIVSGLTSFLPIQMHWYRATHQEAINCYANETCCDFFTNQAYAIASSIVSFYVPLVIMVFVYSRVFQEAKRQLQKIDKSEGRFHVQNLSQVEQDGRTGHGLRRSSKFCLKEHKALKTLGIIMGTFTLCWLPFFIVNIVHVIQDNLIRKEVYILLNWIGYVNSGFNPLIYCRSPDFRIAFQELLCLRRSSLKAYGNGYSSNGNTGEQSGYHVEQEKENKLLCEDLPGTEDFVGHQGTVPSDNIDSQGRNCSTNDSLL
Procedure, shortened: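 Cells (CHO, stable ADRB2 overexpression) incubated 18-20hr at 37C; compounds added from DMSO; agonist mix (1nM isoproterenol, 100uM IBMX, 25uM Ro-20-1724) added; 0.5hr RT; d2-cAMP and anti-cAMP-cryptate added; 1hr RT; 665/615 nm read.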

[15] = molecular target: D(2) dopamine receptor (Homo sapiens) (UniProt P14416); assay: Dopamine D2 receptor (DRD2) small molecule agonists, cell-based qHTS assay (AID 1963594); also: nearly all actives have a fitted effect of over 35% in size
Sequence of D(2) dopamine receptor (Homo sapiens) (P14416 whole entry, looked up): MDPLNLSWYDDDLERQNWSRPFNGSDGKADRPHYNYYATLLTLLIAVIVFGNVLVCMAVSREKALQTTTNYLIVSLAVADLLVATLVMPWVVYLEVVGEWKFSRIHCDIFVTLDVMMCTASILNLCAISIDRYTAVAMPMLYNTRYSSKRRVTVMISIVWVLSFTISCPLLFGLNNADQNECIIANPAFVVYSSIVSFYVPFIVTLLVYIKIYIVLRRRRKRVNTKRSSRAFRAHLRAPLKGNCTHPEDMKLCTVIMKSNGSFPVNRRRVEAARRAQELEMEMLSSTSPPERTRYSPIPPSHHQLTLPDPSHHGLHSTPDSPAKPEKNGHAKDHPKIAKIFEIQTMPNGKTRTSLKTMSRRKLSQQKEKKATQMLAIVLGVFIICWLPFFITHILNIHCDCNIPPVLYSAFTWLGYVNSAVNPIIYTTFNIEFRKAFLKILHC
Procedure, shortened: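 HEK293 cells stably expressing DRD2 were cultured 24 h at 37 C, then given Ro20-1724 (0.1 mM final) and compounds for 10 min at room temperature. NKH477 (200nM) was then added for 30 min. cAMP was read by HTRF.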

[16] = molecular target: D(2) dopamine receptor (Homo sapiens) (UniProt P14416); assay: Dopamine D2 receptor (DRD2) small molecule antagonists, cell-based qHTS assay (AID 1963595; active = well fitted inhibition curve with a large enough effect in the signal ratio in the repeat runs, with a control signal flat; the % refers to the signal ratio)
Procedure, shortened: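 Stable D2 receptor HEK293 line, 24 h after seeding. Compound preincubated 10 min, then quinpirole (12 nM) with forskolin analogue NKH477 (200 nM), 30 min, room temperature. Detection by time-resolved FRET of cAMP.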

[17] = cAMP Responsive Elements (CRE) small molecule agonists, cell-based qHTS assay (AID 1963590)
Procedure, shortened: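 FRET-based beta-lactamase readout (LiveBLAzer B/G, 2 h RT) quantified CRE activation in HEK 293T CRE-bla cells after 3 h treatment with DMSO-dissolved compounds.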

[18] = cAMP Responsive Elements (CRE) small molecule antagonists, cell-based qHTS assay (AID 1963591; active = well fitted inhibition curve with a large enough effect in the signal ratio in the repeat runs, not every such curve was filed as active; the % refers to the signal ratio)
Procedure, shortened: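 qHTS in CRE-bla HEK 293T cells: compound in DMSO, then 0.25 uM NKH477 (final), 3 h at 37 °C/5% CO2; beta-lactamase FRET read-out after 2 h substrate incubation.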

[19] = molecular target: Beta-2 adrenergic receptor (Homo sapiens) (UniProt P07550); assay: Adrenergic beta2 receptor (ADRB2) small molecule agonists, cell-based qHTS assay (AID 1963593);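 also: CHO cells stably overexpressing human ADRB2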
Procedure, shortened: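 CHO cells stably over-expressing ADRB2 were plated overnight at 37C, then dosed with compounds plus a stimulation mix containing 100uM IBMX and 25uM Ro-20-1724 for 0.5hr at room temperature. cAMP was measured by HTRF competition, 1hr.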

[20] = p53 small molecule agonists, cell-based qHTS assay: qHTS cell viability counter screen (AID 1963581); also: nearly all actives have a fitted effect of over 45% in size; also: potency is read from the fitted curve at half-maximal effect
Procedure, shortened: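 Compounds are pinned onto HCT-116 p53RE-bla cells and left 16 h at 37 C. Following the reporter FRET read, ATP is quantified by CellTiter-Glo luminescence after 30 min at room temperature.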
% is scaled to controls: 0 for no effect and ±100 for the full control effect.

C=CC(=O)OCCOc1ccccc1
inactive: Potency [1] | Potency [2] | Potency [3] | Potency [4] | Potency [5] | Potency [6] | Potency [7] | Potency [8] | Potency [9] | Potency [10] | Potency [11] | Potency [12] | Potency [13] | Potency [14] | Potency [15] | Potency [16]

COc1nc(N)nc2c1ncn2[C@@H]1O[C@H](CO)[C@@H](O)[C@@H]1O
inactive: Potency [1] | Potency [2] | Potency [3] | Potency [4] | Potency [5] | Potency [6] | Potency [7] | Potency [8] | Potency [9] | Potency [10] | Potency [11] | Potency [12] | Potency [17] | Potency [18] | Potency [14] | Potency [19] | Potency [15]

O=P(c1ccccc1)(c1ccccc1)c1ccccc1
inactive: Potency [1] | Potency [2] | Potency [3] | Potency [4] | Potency [5] | Potency [6] | Potency [7] | Potency [8] | Potency [20] | Potency [10] | Potency [11] | Potency [12] | Potency [17] | Potency [18] | Potency [14] | Potency [15] | Potency [16]

O=C(O)Cc1cc(I)c(Oc2ccc(O)c(I)c2)c(I)c1
active: Potency [9] 11.5 µM
inactive: Potency [1] | Potency [2] | Potency [3] | Potency [4] | Potency [5] | Potency [6] | Potency [7] | Potency [8] | Potency [10] | Potency [11] | Potency [12] | Potency [13] | Potency [14]

C=C/C=C/C=C/CCCCC
inactive: activity change, negative = cytotoxicity [1] 4.28% [at 19 µM] | activity change [2] 0.656% [at 11.8 µM, stronger effect = higher value] | activation [3] 1.28% [at 15.8 µM] | activation [4] 0.367% [at 11.8 µM] | activation [5] -4.49% [at 13.5 µM] | activation [6] 0.431% [at 13.6 µM] | activity change, negative = cytotoxicity [7] 1.88% [at 13.5 µM] | activity change, negative = cytotoxicity [8] -6.94% [at 13.5 µM] | activity change, negative = cytotoxicity [20] -4.28% [at 13.5 µM] | activity, negative = inhibition [10] -10.4% [at 12.7 µM] | activity, negative = inhibition [12] 25.8% [at 12.6 µM] | activation [13] 0.27% [at 15.8 µM] | activation [17] 0.016% [at 19 µM] | activity change, negative = inhibition [18] 0.0574% [at 18.9 µM] | activity change, negative = inhibition [14] 4.38% [at 19 µM] | activation [15] -0.0392% [at 19 µM] | activity change, negative = inhibition [16] -7.54% [at 18.9 µM]

O=C(Nc1ccc(Oc2ccc(Cl)cc2)c(Cl)c1)c1cc(I)cc(I)c1O
active: Potency [1] 26.6 µM | Potency [20] 5 µM
inactive: Potency [2] | Potency [3] | Potency [4] | Potency [5] | Potency [6] | Potency [7] | Potency [8] | Potency [10] | Potency [13] | Potency [18] | Potency [14] | Potency [15] | Potency [16]

CCc1c(C)cc(N)c(CC)c1N
inactive: Potency [1] | Potency [2] | Potency [3] | Potency [4] | Potency [5] | Potency [6] | Potency [7] | Potency [8] | Potency [9] | Potency [10] | Potency [11] | Potency [12] | Potency [13] | Potency [17] | Potency [18] | Potency [15] | Potency [16]
